The entries come from a sample that favours hits as a whole.
Pf Dd2 growth = blocks in vitro growth of P. falciparum Dd2; Potency, µM (highest dose often 28.9 µM), inactives show at the top dose activity, negative = inhibition, actives largely listed as inhibitors; P. falciparum Dd2 growth, SYBR Green, 72 h; AID 1347417; actives 4.3% (n = 120,000); active means well fitted inhibition curve with a large enough effect;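 further: plate controls were DMSO vehicle for no effect and reference drug for full effect; nearly all actives have a fitted effect of over 65% in size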
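Infected erythrocytes (Dd2, 0.3% parasitemia, 2.5% hematocrit final) are added to compound in RPMI-1640/Albumax II medium, grown 72 h at 37C in low oxygen, then lysed with saponin/Triton-X containing SYBR Green and read by fluorescence.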
An asterisk follows results filed as active; i = inactive; [ ] = dose if it differs, or a comment. Potency means the concentration at half of the fitted maximal effect.

SMILES	Pf Dd2 growth
Cc1csc(NC(=O)C2(C)COCc3cnc(Nc4ccccc4)nc32)n1 (stereo not drawn)	i
Cc1nc2c(c(NCCc3nc(C)c(Cl)s3)n1)CCNCC2	-10%
CN1CC(=O)N(C2CCCNC2)Cc2c(NCC(C)(C)C)ncnc21 (stereo not drawn)	10%
COc1ccc(-c2noc([C@@H](C)NC(=O)c3nc4ccccc4[nH]3)c2C(=O)O)cc1	-5%
CCc1ccccc1C(=O)N1CC[C@@](O)(CCOC)[C@H](C)C1	-10%
COCCOC1CCOC2(CCN(C(=O)c3cc(F)ccc3F)CC2)C1 (stereo not drawn)	11%
CN1CCN(Cc2cnn(-c3cccc(Cl)c3)c2)CC1CCO (stereo not drawn)	14µM*
Cc1cn2nc(C(=O)NCCCc3ccccc3)cc2c(=O)[nH]1	7.9µM*
Clc1ccccc1C1(c2ccnc(C3CC3)n2)CCNCC1	2.2µM*
CC1=C[C@@H](CNC(=O)CN(C)C)[C@H](C(C)C)C[C@H]1Cc1nc2ccc(Cl)cc2[nH]1	6.3µM*
O=C(O)C[C@@H]1CCN(Cc2ccccc2)C[C@@H]1CCN1C[C@@H]2C[C@H](C1)c1cccc(=O)n1C2	-10%
COc1ccc2nc([C@H]3CCN(C4CCCCC4)C3)[nH]c2c1	-6%[44.1 µM]
CCOCCOC1CCN(C(=O)c2nn(C)c3ccccc23)CC1	36%
Cn1ccnc1CN1C[C@@H](F)[C@@H](OCc2nc3ccc(F)cc3[nH]2)C1	-7%[44.1 µM]
Cc1ccc(NC(=O)CC2=C3CCCCC3N(C)C2=O)cc1 (stereo not drawn)	-26%
COc1ccc(CN2CCCC(CO)(CC3CC3)C2)c(F)c1 (stereo not drawn)	13µM*
CCOc1c(Br)cc(C2CC(=O)Nc3cc4c(cc32)OCO4)cc1OC (stereo not drawn)	3.2µM*
CN(C)CCNC(=O)c1cnc2c(c1)N(C(=O)Cc1cn(C)c3ccccc13)CCC2	-19%[44.1 µM]
NCC(=O)N1Cc2ccccc2CC2(CCN(CC3CCNC3)C2)C1 (stereo not drawn)	15%
CC(=O)N1CCN(C(=O)C2(C)CCc3cnc(Nc4ccccc4)nc32)CC1 (stereo not drawn)	21%[44.1 µM]
COc1ccccc1N1CCN([C@H]2[C@@H]3OC[C@@H](O3)[C@@H](NCc3ccc(F)cc3)[C@@H]2O)CC1	7.9µM*
CCOC(=O)c1ccc(N2C(=O)c3[nH]nc(-c4ccc(OC)cc4)c3C2c2ccccc2Cl)cc1 (stereo not drawn)	-7%
COc1ccc(C(=O)Nc2ccc3c(c2)CCCN3S(=O)(=O)c2ccc(C)cc2)cc1	i
COc1ccccc1Nc1nn2c(=O)c3ccc(C(=O)Nc4ccc(F)cc4)cc3nc2s1	31%
O=C(NCCN1CCCCC1)C1Cn2cccc2C(=O)N1Cc1cccnc1 (stereo not drawn)	3%
SMILES	Pf Dd2 growth
COCCN(CC1CC1)C(=O)c1ccc2nc(-c3ccc(F)cc3)cn2c1	-15%
c1c[nH]c(-c2nc3ncccc3[nH]2)c1	-1%[44.1 µM]
COc1ccc(-c2nc(C)nc3c2CCN(CCC(C)C)CC3)cc1	-15%
COc1cc(O)ccc1-c1nc2cc(C)ccn2c1Nc1ccccc1C	7.9µM*
Cc1ccc(S(=O)(=O)NC[C@H]2OC[C@@H](NC3CCOCC3)[C@@H]2O)cc1	-1%[44.1 µM]
COc1ccc(S(=O)(=O)N2CCc3c(C(=O)NCc4ccccn4)cccc32)cc1	i
COc1nc2c(cc1CNC(=O)C1CC1(C)C)C(=O)N(C1CCCC1)C2 (stereo not drawn)	-17%
Cc1cnn(CC(=O)N2CCC(Cn3c(C)cnc3C3CC3)CC2)c1	-12%
O=C(c1ccc2cc[nH]c2c1)N1CCC(Cc2nncn2CC2CC2)C1 (stereo not drawn)	i
COc1ccc(-n2nc3n(c2=O)CCN(Cc2ccc(F)cc2)C3)cc1	11%
CC1CCN(C(=O)CSc2nnc(-c3ccccc3Cl)o2)CC1	-13%
Cc1nc([C@@H]2CN(C(=O)c3cc(C)n(Cc4ccco4)c3C)C[C@H]2C(N)=O)n[nH]1	8%
O=C(COc1ccc(Cl)cc1)N1CCN(c2cc(-c3ccccc3)[nH]n2)CC1	-3%
COC(=O)c1cc2n(n1)CCN(C(=O)C(C)Oc1ccccc1)C2 (stereo not drawn)	-1%
O=C(Nc1cccc(-c2nnc3n2CCCC3)c1)Nc1ccccc1F	8%
COc1ccc(NC(=O)c2ccc3c(c2)N(Cc2cccc(Cl)c2)C(=O)c2ccccc2S3(=O)=O)cc1Cl	7.9µM*
O=C(NCc1ccccc1)C1(CCO)CCN(c2ncccn2)C1 (stereo not drawn)	-1%
CCOc1ccc(C2c3c(-c4ccc(C)cc4)n[nH]c3C(=O)N2c2ccc(Cl)cc2)cc1 (stereo not drawn)	10µM*
Cc1ccc(CNC(=O)c2ccc3c(c2)N(Cc2cccc(Cl)c2)C(=O)CS3)cc1	i
CC(NC(=O)c1ccc(Cn2c(SCc3ccccc3)nc3cccnc32)cc1)c1ccccc1 (stereo not drawn)	14%
Cc1cccc(CN2C[C@]34C=C[C@H](O3)C(C(=O)N3CCc5ncccc5C3)C4C2=O)c1 (stereo partly drawn)	0%
CCOc1ccc(C(=O)Nc2cc3c(cc2N2CCCC2)n(C)c(=O)c(=O)n3C)cc1OCC	-16%
